Assay results reported in PubChem BioAssay (EPA / NIEHS).
Where “and” joins values, the source holds several entries; their conditions need not be identical. Equal values may be shown once. Calls of active or inactive are those of the source. The calls were made as follows: active = hit-call score of the fitted dose curve at least 0.9, where 1 is the maximum; inactive = score below 0.9.

read-out: Plasminogen Activator Inhibitor-1 (PAI1), SERPINE1 (gene 5054); test: BSK_BF4T_PAI1: BioMAP Diversity Plus: BF4T Assay for Plasminogen Activator Inhibitor-1 (PAI1) Biomarker Activity (AID 2284273); conditions: primary human bronchial epithelial cells with fibroblasts
Experimental: (§1) BSK_BF4T is a cell-based, multiplexed-readout assay that uses bronchial epithelial cells and dermal fibroblasts, a human vascular primary cell, with measurements taken at 24 hours after chemical dosing in a microplate: 96-well plate.BSK_BF4T_PAI1 is an assay component measured in the BSK_BF4T assay. It measures PAI-1 antibody related to regulation of gene expression using ELISA technology.Data from the assay component BSK_BF4T_PAI1 was analyzed at the endpoint, BSK_BF4T_PAI1, in the positive analysis fitting direction relative to DMSO as the negative control and baseline of activity. Using a type of binding reporter, gain or loss-of-signal activity can be used to understand protein changes. To generalize the intended target to other relatable targets, this assay endpoint is annotated to the 'cytokine' intended target family, where the subfamily is 'plasmogen activator inhibitor'.
(§2) The levels of cell surface (or secreted, indicated by the prefix "s") biomarker endpoints were measured by ELISA. Overt cytotoxicity to cells in confluent adherent cultures (all systems other than the BT system) was assessed by measuring total protein levels using sulforhodamine B (SRB) staining in parallel cultures at the time of biomarker measurements, indicated as SRB endpoints. For proliferation assays for adherent cell types, individual cell types are cultured at sub-confluence and relative cell numbers quantified by SRB staining at time points optimized for each system (48 h: 3C and CASM3C systems; 72 h: BT and HDF3CGF systems; 96 h: SAg system). SRB was performed by staining cells with 0.1% SRB after fixation with 10% TCA and reading wells at 560 nm.Viability and proliferation of PBMC (T cells) was quantified by Alamar Blue reduction for the SAg and BT systems. For PBMC viability (referred to as PBMC Cytotoxicity within the assay endpoint names), cells were plated (75,000/well in a 96-well plate) and then chemical samples added for 1 h before addition of activators, SEB and TSST-1 (20 ng/mL final concentration each). Cells were incubated for 90 h. Then, Alamar Blue (20 uL/well) (Invitrogen, Cat DAL1100) was added for 6 h, and the plates were read with a fluorescence microplate reader at 546/580 nm (excitation/emission). For PBMC proliferation, cells were plated and activated as above but incubated for only 16 h prior to addition of Alamar Blue. Plates were read after 6 h.

Compound | AC50 | outcome
O=C(O)C(F)(F)C(F)(F)C(F)(F)C(F)(F)C(F)(F)C(F)(F)C(F)(F)C(F)(F)C(F)(F)F | 22.9 µM (active) and 24.8 µM (active) | 
O=S(=O)(O)C(F)(F)C(F)(F)C(F)(F)C(F)(F)C(F)(F)C(F)(F)F |  | inactive
O=S(=O)(O)C(F)(F)C(F)(F)C(F)(F)C(F)(F)F |  | inactive
NS(=O)(=O)C(F)(F)C(F)(F)C(F)(F)C(F)(F)C(F)(F)C(F)(F)C(F)(F)C(F)(F)F | 44 µM (active) and 45.9 µM (active) | 
O=C(O)C(F)(F)C(F)(F)C(F)(F)C(F)(F)C(F)(F)F |  | inactive
O=C(O)C(F)(F)C(F)(F)C(F)(F)C(F)(F)C(F)(F)C(F)(F)C(F)(F)C(F)(F)F | 47.5 µM (active) and 46.2 µM (active) | 

read-out: not listed separately; test: BSK_BF4T_SRB: Viability Assessment in the BioMAP Diversity Plus: BF4T Assay (AID 2284274); conditions: primary human bronchial epithelial cells with fibroblasts;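 as to AC50: measured 24 h after compound addition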
Experimental: BSK_BF4T is a cell-based, multiplexed-readout assay that uses bronchial epithelial cells and dermal fibroblasts, a human vascular primary cell, with measurements taken at 24 hours after chemical dosing in a microplate: 96-well plate.BSK_BF4T_SRB is an assay component measured in the BSK_BF4T assay. It measures 0.1% sulforhodamine related to cell death using Sulforhodamine staining technology.Data from the assay component BSK_BF4T_SRB was analyzed at the endpoint, BSK_BF4T_SRB, in the positive analysis fitting direction relative to DMSO as the negative control and baseline of activity. Using a type of viability reporter, gain or loss-of-signal activity can be used to understand protein changes. To generalize the intended target to other relatable targets, this assay endpoint is annotated to the 'cell morphology' intended target family, where the subfamily is 'cell conformation'.
as §2

Compound | AC50 | outcome
O=C(O)C(F)(F)C(F)(F)C(F)(F)C(F)(F)C(F)(F)C(F)(F)C(F)(F)C(F)(F)C(F)(F)F | 17.7 µM (active) and 19.3 µM (active) | 
O=S(=O)(O)C(F)(F)C(F)(F)C(F)(F)C(F)(F)C(F)(F)C(F)(F)F |  | inactive
O=S(=O)(O)C(F)(F)C(F)(F)C(F)(F)C(F)(F)F |  | inactive
NS(=O)(=O)C(F)(F)C(F)(F)C(F)(F)C(F)(F)C(F)(F)C(F)(F)C(F)(F)C(F)(F)F | 45 µM (active) and 47.5 µM (active) | 
O=C(O)C(F)(F)C(F)(F)C(F)(F)C(F)(F)C(F)(F)F |  | inactive
O=C(O)C(F)(F)C(F)(F)C(F)(F)C(F)(F)C(F)(F)C(F)(F)C(F)(F)C(F)(F)F | 43.3 µM (active) and 44 µM (active) | 

read-out: urokinase Plasminogen Activator (uPA), PLAU (gene 5328); test: BSK_BF4T_uPA: BioMAP Diversity Plus: BF4T Assay for urokinase Plasminogen Activator (uPA) Biomarker Activity (AID 2284275); conditions: primary human bronchial epithelial cells with fibroblasts
Experimental: as §1, with “plate.BSK_BF4TA” for “plate.BSK_BF4T_PAI1”, “uPA” for “PAI-1”, “BSK_BF4TA” for “BSK_BF4T_PAI1”, “BSK_BF4TA,” for “BSK_BF4T_PAI1,”, “'protease'” for “'cytokine'”, “'serine protease'.” for “'plasmogen activator inhibitor'.”
as §2

Compound | AC50 | outcome
O=C(O)C(F)(F)C(F)(F)C(F)(F)C(F)(F)C(F)(F)C(F)(F)C(F)(F)C(F)(F)C(F)(F)F | 14.6 µM (active) and 18 µM (active) | 
O=S(=O)(O)C(F)(F)C(F)(F)C(F)(F)C(F)(F)C(F)(F)C(F)(F)F |  | inactive
O=S(=O)(O)C(F)(F)C(F)(F)C(F)(F)C(F)(F)F |  | inactive
NS(=O)(=O)C(F)(F)C(F)(F)C(F)(F)C(F)(F)C(F)(F)C(F)(F)C(F)(F)C(F)(F)F | 48.2 µM (active) and 44.3 µM (active) | 
O=C(O)C(F)(F)C(F)(F)C(F)(F)C(F)(F)C(F)(F)F |  | inactive
O=C(O)C(F)(F)C(F)(F)C(F)(F)C(F)(F)C(F)(F)C(F)(F)C(F)(F)C(F)(F)F | 50.3 µM (active) and 54.7 µM (active) | 
